Records with an inconclusive call do not appear. Where a call stands in place of a potency, no number is given. The source made the active and inactive calls. The call rests on the fitted dose curve.
Each compound was assayed against Acetylcholinesterase (Homo sapiens) (UniProt P22303) (assay: Acetylcholinesterase (AChE) small molecule antagonists: colormetric cell-based qHTS assay (AID 1347395; further: nearly all actives have a fitted effect of over 30% in size)). Details: SH-SY5Y cells AChE activity, colorimetric (Ellman); series mostly up to 115 µM.
Procedure, shortened: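 AChE inhibition read colorimetrically via DTNB–thiocholine in SH-SY5Y cells. Compound 30 min, substrate 90 min, both 37 C.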
Potency means the concentration at half of the fitted maximal effect.

Sequence of Acetylcholinesterase (Homo sapiens) (P22303 whole entry, looked up): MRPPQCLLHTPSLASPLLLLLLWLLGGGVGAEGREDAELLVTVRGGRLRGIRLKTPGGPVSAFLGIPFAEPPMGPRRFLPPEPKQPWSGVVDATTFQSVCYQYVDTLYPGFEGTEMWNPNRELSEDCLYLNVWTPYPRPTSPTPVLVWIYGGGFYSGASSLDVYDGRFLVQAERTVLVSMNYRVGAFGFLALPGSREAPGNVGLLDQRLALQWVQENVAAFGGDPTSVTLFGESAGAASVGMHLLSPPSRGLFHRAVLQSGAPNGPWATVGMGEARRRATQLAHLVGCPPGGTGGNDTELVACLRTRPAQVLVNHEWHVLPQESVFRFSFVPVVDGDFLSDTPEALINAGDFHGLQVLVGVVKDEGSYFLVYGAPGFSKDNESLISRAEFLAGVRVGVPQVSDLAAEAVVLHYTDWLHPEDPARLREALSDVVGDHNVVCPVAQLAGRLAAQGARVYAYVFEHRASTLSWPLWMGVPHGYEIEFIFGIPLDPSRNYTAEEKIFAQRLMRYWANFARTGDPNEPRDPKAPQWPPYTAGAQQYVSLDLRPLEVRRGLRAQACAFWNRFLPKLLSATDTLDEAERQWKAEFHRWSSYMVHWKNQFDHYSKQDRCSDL

Structure (SMILES) | Potency | activity, negative = inhibition
CC(=O)OC(C)c1ccccc1 (centres undefined) | inactive | –
CC1(C)CC(O)CC(C)(C)N1 | inactive | –
C=CCOC(=O)c1ccc(C(=O)OCC=C)c(C(=O)OCC=C)c1 | inactive | –
CCCCN(CCCC)C(=S)SSC(=S)N(CCCC)CCCC | inactive | –
Cc1ccc(C(C)C)cc1O | inactive | –
CC1=C(C(=O)O)N2C(=O)[C@@H](NC(=O)[C@H](N)C3=CCC=CC3)[C@H]2SC1 | inactive | –
NC(N)=NCCN1CCCCCCC1 | – | 6.69% [at 0.435 µM] (inactive)
ICCc1ccccc1 | inactive | –
O=C(Oc1ccccc1)Oc1ccccc1 | inactive | –
CCN(Cc1c(F)cccc1Cl)c1c([N+](=O)[O-])cc(C(F)(F)F)cc1[N+](=O)[O-] | inactive | –
Nc1nc2c(ncn2CCC(CO)CO)c(=O)[nH]1 | inactive | –
O=C(O)C(S)C(S)C(=O)O (centres undefined) | inactive | –
Clc1ccc2cc3ccccc3cc2c1 | inactive | –
N[C@H]1C(O)O[C@H](CO)[C@H](O)[C@@H]1O (some centres undefined) | inactive | –
N#Cc1ccccc1 | inactive | –
OC1CCCCCCCCCCC1 | inactive | –
CCCCCCCC=O | inactive | –
CC=C(Cl)Cl | inactive | –
CS(=O)(=O)CCNCc1ccc(-c2ccc3ncnc(Nc4ccc(OCc5cccc(F)c5)c(Cl)c4)c3c2)o1 | inactive | –
CCCNC(C)C(=O)Nc1c(C)csc1C(=O)OC (centres undefined) | inactive | –

Structure (SMILES) | Potency | activity, negative = inhibition
CN(C)CCOC(c1ccccc1)c1ccc(Br)cc1 (centres undefined) | inactive | –
CCOC(=O)C(F)(F)F | inactive | –
CCCCCCCCN | inactive | –
CC(c1cc2ccccc2s1)N(O)C(N)=O (centres undefined) | inactive | –
CN(c1nccc(=O)[nH]1)C1CCN(c2nc3ccccc3n2Cc2ccc(F)cc2)CC1 | inactive | –
O=C(O)c1ccco1 | inactive | –
CN(C)c1ccc(O)c2c1C[C@H]1C[C@H]3[C@H](N(C)C)C(=O)C(C(N)=O)=C(O)[C@@]3(O)C(=O)C1=C2O | inactive | –
CC/C(C)=N/O | inactive | –
CC1(C)O[C@H]2CC(=O)OC[C@]23[C@H]2CC[C@@]4(C)[C@H](c5ccoc5)OC(=O)[C@H]5O[C@]54[C@]2(C)C(=O)C[C@@H]13 | inactive | –
CCc1oc2ccccc2c1C(=O)c1cc(Br)c(O)c(Br)c1 | inactive | –
C[C@H]1O[C@H](O[C@H]2[C@H](O)[C@@H](O)[C@@H](O[C@H]3[C@H](O)[C@@H](O)[C@H](O)O[C@@H]3CO)O[C@@H]2CO)[C@H](O)[C@@H](O)[C@@H]1N[C@H]1C=C(CO)[C@@H](O)[C@H](O)[C@H]1O | inactive | –
CCc1c(C(=O)NN2CCCCC2)nn(-c2ccc(Cl)cc2Cl)c1-c1ccc(Br)cc1 | inactive | –
Oc1ccc2c(c1)OC[C@@H](N1CCC(O)(c3ccc(F)cc3)CC1)[C@H]2O | inactive | –
CC(=O)c1c(C)c([N+](=O)[O-])c(C(C)(C)C)c([N+](=O)[O-])c1C | 79.6 µM (active) | –
C=CCc1cc(OC)c(O)c(C(=O)NCCO)c1 | inactive | –
CCCOC(=O)C(C)O (centres undefined) | inactive | –
CCOCCO | inactive | –
C=CCOC(=O)C(=C)C | inactive | –
COc1ccccc1Oc1c(NS(=O)(=O)c2ccc(C(C)(C)C)cc2)nc(-c2ncccn2)nc1OCCO | inactive | –
